Results filed as inconclusive are left out. Calls of active or inactive are those of the source. Calls follow the shape of the dose curve; as a rule, active = well fitted cell-killing curve with a large enough effect; inconclusive = small, poorly fitted or top-dose-only effect, or effect the other way; inactive = no such curve, though single readings can be large or run the other way. Residues, ends and D or L forms follow the SMILES beside them. *: point of attachment. Cbz = O=C(OCc1ccccc1)*
Columns and labels:
[1] = Quantitative High-Throughput drug screen in 47 multiple myeloma cell lines against the NCATS MIPE library collection: KMS11_JCRBsus cell viability assay (AID 1919873); also: nearly all actives have a fitted effect of over 50% in size
Outline: (§1)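 Readout: median RLU from CellTiter-Glo after 5 min at room temperature. Preceding step was 48 h drug treatment of 500 cells/well at 37 °C, 5% CO2, with DMSO-only and media-only control wells.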

[2] = Quantitative High-Throughput drug screen in 47 multiple myeloma cell lines against the NCATS MIPE library collection: KMS28BM_JCRB cell viability assay (AID 1919874); also: nearly all actives have a fitted effect of over 35% in size
Outline: as §1
Potency is read from the fitted curve at half-maximal effect.

SMILES | Potency [1] | Potency [2]
COc1cc([C@@H]2c3cc4c(cc3[C@@H](O[C@@H]3O[C@@H]5CO[C@@H](c6cccs6)O[C@@H]5[C@H](O)[C@@H]3O)[C@H]3COC(=O)[C@H]23)OCO4)cc(OC)c1O | 1.32 µM (active) | 1.32 µM (active)
CC(C)C[C@@H](C=O)NC(=O)[C@H](CC(C)C)NC(=O)[C@H](CC(C)C)NC(=O)OCc1ccccc1 (Cbz-Leu-Leu-Leu-aldehyde) | 0.264 µM (active) | 0.235 µM (active)
CCOC(=O)N1CCN([N+]([O-])=NOc2ccc([N+](=O)[O-])cc2[N+](=O)[O-])CC1 | 0.332 µM (active) | 0.833 µM (active)
COc1cc(O)c2c(c1)C1OC1C[C@H](O)[C@H](O)C(=O)C=CC[C@H](C)OC2=O (some centres not stated) | 2.35 µM (active) | 3.72 µM (active)
Cc1nc(NC(=O)N2CCC[C@@H]2C(N)=O)sc1-c1ccnc(C(C)(C)C(F)(F)F)c1 | 0.166 µM (active) | 1.18 µM (active)
Nc1ccc(C(=O)Nc2cccc(-c3nc(N4CCOCC4)c4oc5ncccc5c4n3)c2)cn1 | 6.62 µM (active) | 26.4 µM (active)
CC(=O)N[C@@H]1[C@H](O[C@@H]2c3ccc(c(Cl)c3)Oc3cc4cc(c3O[C@H]3O[C@H](CO)[C@@H](O)[C@H](O)[C@H]3NC(=O)CCCCCCCC(C)C)Oc3ccc(cc3Cl)C[C@H]3NC(=O)[C@H](N)c5ccc(O)c(c5)Oc5cc(O)cc(c5)[C@H](NC3=O)C(=O)N[C@H]4C(=O)N[C@H]3C(=O)N[C@@H]2C(=O)N[C@@H](C(=O)O)c2cc(O)cc(O[C@H]4O[C@H](CO)[C@@H](O)[C@H](O)[C@H]4O)c2-c2cc3ccc2O)O[C@H](CO)[C@@H](O)[C@@H]1O | inactive | inactive
CC(C)(N)c1ccc(-c2nc3ccccc3nc2-c2ccccc2)cc1 | 18.7 µM (active) | 26.4 µM (active)
N#CNC(=NCCCCCCOc1ccc(Cl)cc1)Nc1ccncc1 | 0.0026 µM (active) | 0.105 µM (active)
CC(C)(O)[C@H]1CC[C@@](C)([C@H]2[C@@H](O)C[C@@]3(C)[C@@H]4C[C@H](O[C@@H]5O[C@H](CO)[C@@H](O)[C@H](O)[C@@H]5O)[C@H]5C(C)(C)[C@@H](O[C@@H]6OC[C@@H](O)[C@H](O)[C@@H]6O)CC[C@@]56C[C@@]46CC[C@]23C)O1 | inactive | inactive
COc1cccc2c1C(=O)c1c(O)c3c(c(O)c1C2=O)C[C@@](O)(C(=O)CO)C[C@@H]3O[C@H]1C[C@H](N)[C@@H](O)[C@H](C)O1 | 0.935 µM (active) | 0.418 µM (active)
CCc1c(O)cc(O)c(C(=O)c2ccc(OCCN3CCOCC3)c(OC)c2)c1CC(=O)N(CCOC)CCOC | 0.935 µM (active) | 1.32 µM (active)
O=C(C[C@@H]1CC=CCCC(=O)O[C@H](c2ccccc2)CNC1=O)NCc1ccc(Cl)cc1 | inactive | inactive
CO[C@@H]1[C@@H](O)[C@H](O)[C@@H](n2c3c(Cl)cccc3c3c4c(c5c6cccc(Cl)c6[nH]c5c32)C(=O)NC4=O)O[C@@H]1CO | 2.96 µM (active) | 0.935 µM (active)
CN(C)CC(=O)N1CCC(c2ccc(NC(=O)c3ncc(C#N)[nH]3)c(C3=CCCCC3)c2)CC1 | 18.7 µM (active) | 26.4 µM (active)
CCCCCCCCCCCC(CC1OC(=O)C1CCCCCC)OC(=O)C(CC(C)C)NC=O (configuration not stated) | inactive | inactive
O=c1[nH]c(=O)n([C@H]2C[C@@H](O)[C@@H](CO)O2)cc1F | 0.526 µM (active) | 20.9 µM (active)
O=[N+]([O-])c1cn2c(n1)OC[C@@H](OCc1ccc(OC(F)(F)F)cc1)C2 | inactive | inactive
C[C@](Cc1c[nH]c2ccccc12)(NC(=O)OC1C2CC3CC(C2)CC1C3)C(=O)NC[C@H](NC(=O)CCC(=O)O)c1ccccc1 (some centres not stated) | inactive | inactive

SMILES | Potency [1] | Potency [2]
CC(=O)OC[C@@H]1O[C@@H](n2ccc(=O)[nH]c2=O)[C@H](OC(C)=O)[C@H]1OC(C)=O | inactive | inactive
CC(C)C[C@H](NC(=O)CNC(=O)c1cc(Cl)ccc1Cl)B1OC(=O)CC(CC(=O)O)(C(=O)O)O1 (some centres not stated) | 0.0418 µM (active) | 0.0526 µM (active)
CCN(C(=O)c1c(O)c2c(Cl)cccc2n(C)c1=O)c1ccccc1 | inactive | inactive
Cn1cc(CNCC2CCN(c3ncc(C(=O)NO)cn3)CC2)c2ccccc21 | 0.0264 µM (active) | 0.0187 µM (active)
COc1cccc2c1C(=O)c1c(O)c3c(c(O)c1C2=O)C[C@@](O)(C(C)=O)C[C@H]3O[C@H]1C[C@H](N)[C@H](O)[C@H](C)O1 | 0.0935 µM (active) | 0.0296 µM (active)
O=c1[nH]c(=O)n([C@H]2C[C@@H](O)[C@@H](CO)O2)cc1C=CBr | inactive | inactive
CCc1cnn2c(NCc3ccc[n+]([O-])c3)cc(N3CCCC[C@@H]3CCO)nc12 | 0.0209 µM (active) | 0.0296 µM (active)
CCOC(=O)[C@H](CCc1ccccc1)N[C@@H](C)C(=O)N1[C@@H](C(=O)O)C[C@H]2CCC[C@@H]21 | 6.62 µM (active) | 5.9 µM (active)
CC[C@H](CC[C@@H](C)[C@H]1CC[C@H]2[C@@H]3CC=C4C[C@@H](O)CC[C@]4(C)[C@@H]3CC[C@]12C)C(C)C | inactive | inactive
NC(=O)c1ncn([C@@H]2O[C@H](CO)[C@@H](O)[C@@H]2O)c1O | inactive | inactive
C[N+](C)([O-])CCNc1ccc(NCC[N+](C)(C)[O-])c2c1C(=O)c1c(O)ccc(O)c1C2=O | inactive | inactive
CCCc1nc(C(C)(C)O)c(C(=O)O)n1Cc1ccc(-c2ccccc2-c2nn[nH]n2)cc1 | inactive | inactive
CC(C)N1[N]C(=C2C=c3cc(O)ccc3=N2)c2c(N)ncnc21 | 0.105 µM (active) | 1.32 µM (active)
CC[C@H]1OC(=O)[C@H](C)[C@@H](O[C@H]2C[C@@](C)(OC)[C@@H](O)[C@H](C)O2)[C@H](C)[C@@H](O[C@@H]2O[C@@H](C)C[C@H](N(C)C)[C@@H]2O)[C@](C)(O)C[C@@H](C)C(=O)[C@H](C)[C@@H](O)[C@]1(C)O | inactive | inactive
CN(C)c1ccc(C(=O)NCCCCCCC(=O)NO)cc1 | 0.743 µM (active) | 0.526 µM (active)
c1cc(CN2CCCNCCNCCCNCC2)ccc1CN1CCCNCCNCCCNCC1 | inactive | inactive
O=C(NNC(=O)c1ccc(CNS(=O)(=O)c2ccc(F)c(Cl)c2)cc1)c1ccccc1 | inactive | inactive
CC(C)c1cc(C(C)C)c(CC(=O)NS(=O)(=O)Oc2c(C(C)C)cccc2C(C)C)c(C(C)C)c1 | 2.35 µM (active) | inactive
CC[C@@]1([C@@H]2O[C@@H]([C@H]3O[C@@](O)(CO)[C@H](C)C[C@H]3C)C[C@H]2C)CC[C@H]([C@]2(C)CC[C@]3(C[C@H](O)[C@@H](C)[C@@H]([C@@H](C)[C@@H](OC)[C@H](C)C(=O)O)O3)O2)O1 | 0.288 µM (active) | 0.575 µM (active)

SMILES | Potency [1] | Potency [2]
C[N+]1(C)[C@@H]2C[C@@H](OC(=O)C(O)(c3cccs3)c3cccs3)C[C@H]1[C@@H]1O[C@@H]12 | inactive | inactive
OCc1ccccc1O[C@@H]1O[C@H](CO)[C@H](O)[C@H](O)[C@H]1O | inactive | inactive
CCNC(=O)c1cc2c(-c3cc(OCCN4CCCC4)c(Cl)cc3Cl)nc(N)nc2s1 | 0.59 µM (active) | 1.32 µM (active)
C=CC(=O)Nc1ccc2ncnc(Nc3ccc(OCc4cccc(F)c4)c(Cl)c3)c2c1 | 0.187 µM (active) | 0.132 µM (active)
C#C[C@]1(O)CC[C@@H]2[C@@H]3CCc4cc(O)ccc4[C@H]3CC[C@@]21C | 10.5 µM (active) | 4.69 µM (active)
O=C(CN1C(=O)C2(CCCC2)NC[C@H]1c1cc(F)cc(F)c1)Nc1ccc2c(c1)C[C@@]1(C2)C(=O)Nc2ncccc21 | inactive | inactive
CC(C)[C@H](CO)Nc1nc(Nc2cccc(Cl)c2)c2ncn(C(C)C)c2n1 | 11.8 µM (active) | 18.7 µM (active)
CCN(CC)CCCCNc1ncc2c(n1)N(C)C(=O)N(c1c(Cl)c(OC)cc(OC)c1Cl)C2 | 20.9 µM (active) | 11.8 µM (active)
CC(=O)[C@]1(O)Cc2c(O)c3c(c(O)c2[C@@H](O[C@H]2C[C@H](N)[C@@H](O)[C@H](C)O2)C1)C(=O)c1ccccc1C3=O | 0.264 µM (active) | 0.148 µM (active)
Cn1cc(-c2cnn3c(N)c(Br)c([C@H]4CCCNC4)nc23)cn1 | 5.26 µM (active) | 4.69 µM (active)
CC(C(C)N1CC(=O)NC(=O)C1)N1CC(=O)NC(=O)C1 (configuration not stated) | inactive | inactive
OCCNC1CCCc2c1[nH]c1ccc(-c3ccccc3)cc21 (configuration not stated) | 2.96 µM (active) | 20.9 µM (active)
OC[C@@H](O)[C@@H](O)[C@H](O)[C@@H](O)CO | inactive | inactive
CCC(C(=O)O)C1CCC(C)C(C(C)C(O)C(C)C(=O)C(CC)C2OC3(C=CC(O)[C@@]4(CC[C@](C)(C5CC[C@@](O)(CC)C(C)O5)O4)O3)C(C)CC2C)O1 (some centres not stated) | 3.72 µM (active) | 6.62 µM (active)
CCOc1cc2c(c(F)c1OCC)C(=N)N(CC(=O)c1cc(N3CCOCC3)c(OC)c(C(C)(C)C)c1)C2 | 7.43 µM (active) | 8.33 µM (active)
COc1cc2c(cc1OC)[C@@H]1C(=O)c3ccc4c(c3O[C@@H]1CO2)C=CC(C)(C)O4 | 0.0418 µM (active) | 5.9 µM (active)
Cn1cnc(=N)c2[nH]cnc21 | 0.0935 µM (active) | 0.0469 µM (active)
Nc1nc2c(c(=O)[nH]1)N(C=O)[C@H](CNc1ccc(C(=O)N[C@@H](CCC(=O)O)C(=O)O)cc1)CN2 | inactive | inactive
